# NTR1 agonist – agonists of human neurotensin receptor NTR1; activation, % at 20 µM; P30989; 330,000 compounds, 0.17% hits; NTR1-U2OS beta-arrestin-GFP spot imaging, agonist mode; AID 493036;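 active means activation at or above 40% of the spot to cytoplasm intensity ratio, with at least 20 cells analyzed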
# Target sequence (P30989 whole entry, looked up): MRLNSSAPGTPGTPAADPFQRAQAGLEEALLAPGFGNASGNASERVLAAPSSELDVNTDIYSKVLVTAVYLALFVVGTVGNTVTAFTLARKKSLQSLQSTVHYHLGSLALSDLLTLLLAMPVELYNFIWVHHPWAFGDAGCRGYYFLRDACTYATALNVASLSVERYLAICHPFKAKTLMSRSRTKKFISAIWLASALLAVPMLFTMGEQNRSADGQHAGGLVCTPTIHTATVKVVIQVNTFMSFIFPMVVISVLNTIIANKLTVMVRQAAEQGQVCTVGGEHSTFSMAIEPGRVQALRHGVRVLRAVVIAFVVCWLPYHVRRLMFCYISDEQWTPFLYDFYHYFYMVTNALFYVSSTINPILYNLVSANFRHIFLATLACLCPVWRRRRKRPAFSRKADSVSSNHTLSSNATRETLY
# SUMO HTRF inh – SUMOylation inhibition; P63279; 290,000 compounds, 0.36% hits; AID 2006; inhibition, % at 35 µM; HTRF SUMOylation assay, SAE1/SAE2 + UBC9, in vitro; in the data active means inhibition above about 50%, passing the limit was not always enough
# ALR H2O2 inh – human ALR oxidase inhibition via reduced H2O2; P55789; purified ALR, DTT oxidation, H2O2 HRP-luminol luminescence; inhibition, % (no concentration beside the values); 290,000 compounds, 3.8% hits;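 active means mean replicate inhibition above about 79%, with every replicate also reaching it, limit read from the data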
# Target sequence (P55789 whole entry, looked up): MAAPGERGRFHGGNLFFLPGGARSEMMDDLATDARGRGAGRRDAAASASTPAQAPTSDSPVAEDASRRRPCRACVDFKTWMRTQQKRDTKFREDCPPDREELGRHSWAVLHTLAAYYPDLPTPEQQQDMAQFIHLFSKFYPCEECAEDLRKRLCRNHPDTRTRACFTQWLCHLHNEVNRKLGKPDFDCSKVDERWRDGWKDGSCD
# Cardio protect – modulators protecting cardiomyocytes from myocardial damage; 360,000 compounds, 0.63% hits; H9c2 cardiomyocytes, H2O2 injury protection, ATPLite, 2 h; protection from H2O2 cell death, % at 20 µM; AID 588492;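 active means compounds giving at least 50% protection of heart cells from peroxide-induced death in the single-dose screen, raw or plate-pattern-corrected value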
# Numbers stand for hits; . = inactive; ? = inconclusive; / = not tested or not shown. Shown are actives, neighbours in structure and some others; about 3.9% of the full set was active somewhere.
SMILES,NTR1 agonist,SUMO HTRF inh,ALR H2O2 inh,Cardio protect
COCC(=O)Nc1cc(OC)ccc1OC,.,.,/,.
CSc1nc(-c2ccc(Cl)cc2Cl)[nH]c(=O)c1C#N,.,.,96.4,.
O=C(O)c1cccc(-n2cccc2/C=C2/NC(=O)N(c3cccc(Cl)c3)C2=O)c1,.,.,/,.
O=C1C=C(c2cc3ccccc3s2)C[C@@H](c2ccc(F)cc2)C1,.,/,.,.
COc1cccc2cc(-c3nnc(SCC(=O)Nc4nc(C)cs4)n3C)oc12,.,.,.,68.6
COc1cc(C2C=C(c3cccs3)Nc3ncnn32)cc(OC)c1OC (stereo not given),/,53.2,/,.
O=C(Nc1ccncc1)c1ccc2ncsc2c1,.,/,98.3,.
O=C(Nc1ccc(S(=O)(=O)Nc2ncccn2)cc1)c1cccc([N+](=O)[O-])c1,/,/,/,.
O=C(CSC1=NC(=O)C(c2ccccc2)C(=O)N1)Nc1ccccc1[N+](=O)[O-] (stereo not given),.,.,95,.
CN(C)c1ccc(NC(=O)CSc2nc(N)c(C(=O)Nc3ccc(N(C)C)cc3)s2)cc1,.,.,.,.
c1ccc2c(SCc3cn4ccccc4n3)nncc2c1,.,.,98.8,.
O=C(c1ccc2[nH]ccc2c1)N1CCCC(Nc2ccccc2)C1 (stereo not given),.,.,98.8,.
O=C(Oc1ccc(-c2csnn2)cc1)c1cccs1,.,.,.,.
O=C(COc1cccc(Cl)c1)Nc1ccc(N2CCOCC2)cc1,.,.,.,.
Cc1ccc2nc(NCCCO)[nH]c2c1,.,/,97,.
CCNC(=S)NNc1nc(N2CCOCC2)nc(N2CCOCC2)n1,.,.,.,.
O=C(NNC1=C(C(=O)C(F)(F)F)CCC1)c1cccc(O)c1,.,.,.,.
Nc1ccc(-c2nc3cc(N)ccc3n2CCO)cc1,.,?,98,.
O=C(c1ccc(-c2nc3ccccc3s2)o1)N1CCN(c2ccccc2O)CC1,.,.,.,52.3
O=C(CNCc1ccccc1Cl)Nc1cc(S(=O)(=O)N2CCOCC2)ccc1Cl,.,/,.,.
Cc1ccc(NS(=O)(=O)c2cccc(C(=O)NC3CCN(Cc4ccccc4)CC3)c2)cc1,/,/,/,.
Cc1ccc(NC(=S)Nc2ccc3[nH]c(=O)[nH]c3c2)cc1C,.,.,90.0,.
O=C(O)c1ccc(-c2nc3ccccc3s2)o1,.,.,.,.
COc1ccc(NC(=O)N(C)C[C@H]2Oc3c(NC(=O)Nc4ccc(C(F)(F)F)cc4)cccc3C(=O)N([C@H](C)CO)C[C@@H]2C)cc1,.,/,.,59
O=C(O)c1cc(O)ccc1-c1ccc(O)cc1,.,.,98,.
SMILES,NTR1 agonist,SUMO HTRF inh,ALR H2O2 inh,Cardio protect
CCCCN(CCCC)S(=O)(=O)c1ccc(NS(=O)(=O)c2ccc(NC(C)=O)cc2)cc1,.,.,.,.
CCCc1nc2sc3c(c2c(=O)[nH]1)CCCC3,.,.,.,.
COc1ccc(N2C(=O)CSC2c2cccs2)cc1 (stereo not given),.,.,99,.
O=C(Nc1ccc(S(=O)(=O)Nc2ncccn2)cc1)c1ccc2ncsc2c1,.,.,99.0,.
O=C(c1cc(-c2ccncc2)nc2ccc(Br)cc12)N1CCN(Cc2ccc3c(c2)OCO3)CC1,.,.,.,65.7
COc1ccc(C(=O)N2CCC(N3CCN(c4ccccc4)CC3)CC2)cc1,.,.,.,.
C/C(=N\Nc1nc2ccccc2[nH]1)c1ccc2c(c1)OCCO2,.,.,99,.
Cc1ccc(-c2c(C(=O)O)c(C(=O)O)c3n2CCC3)cc1,.,.,.,.
Cc1cccc(C(=O)N2CC(=O)Nc3ccc(F)cc3C2c2ccc(F)cc2)c1 (stereo not given),.,.,.,.
NC(=O)c1ccc(C(=O)c2ccc([N+](=O)[O-])cc2)cc1,.,.,.,.
Cc1ccc2nc(-c3cccnc3)cc(C(=O)N3CCN(c4ccc([N+](=O)[O-])cc4)CC3)c2c1,.,.,/,.
COc1ccc(CNc2ccc3c(c2)nc(C)n3C)cc1,.,.,89,.
CC(=O)C1C(c2ccncc2)NC(=O)NC1(O)C(F)(F)F (stereo not given),.,.,.,.
CC(C)c1ccc(SCc2noc(C(=O)NCC3CCCO3)c2C(=O)O)cc1 (stereo not given),.,.,96.9,.
O=[N+]([O-])c1cccc(Cl)c1NCCNc1ncc(C(F)(F)F)cc1Cl,.,.,99.8,.
c1ccc2c(c1)Nc1ccncc1S2,.,.,96.3,.
O=C(CSc1nc2ccccc2c(=O)[nH]1)c1ccc(O)cc1O,/,.,/,67.2
CC(=O)NC(C)c1ccc(Cl)c(Cl)c1 (stereo not given),.,.,.,.
COc1ccc(-c2nnc(SCC(=O)N3CCCC3)o2)cc1OC,.,/,.,/
CC1CC(C)CN(C(=O)c2ccc3ncsc3c2)C1 (stereo not given),.,/,78.9,.
CC(Nc1ccc(Br)cn1)c1cc(Cl)ccc1O (stereo not given),/,.,/,.
COC(=O)C(C(C)C)N1CCc2c(C)nc3c(C#N)cnn3c21 (stereo not given),.,.,.,.
CN(C)c1ccc(N=C/C=C2\N(C)c3ccccc3C2(C)C)cc1,.,.,99.0,.
C/C(=N\NC(=O)c1cc(Br)ccc1O)c1ccccn1,.,.,84.9,.
COc1ccc(-c2nc(NC(=O)C3CCN(c4nc5ccccc5o4)CC3)sc2C)cc1,.,.,/,.
SMILES,NTR1 agonist,SUMO HTRF inh,ALR H2O2 inh,Cardio protect
Cc1ccc(OCCN2C(=O)c3ccccc3C2=O)c(C)c1,.,.,.,.
CC(C)c1ccc(NC2CCCN(C(=O)CN3CCOC3=O)C2)cc1 (stereo not given),.,.,.,.
CN(C)CCn1c2c(c(SCC(=O)Nc3nccs3)nc1=O)CCCC2,.,/,96,.
COc1ccc(C(=O)Nc2cc(C)nn2-c2nc3ccccc3[nH]2)c(OC)c1,.,.,.,63.2
O=C(CCN1CCN(c2ccc([N+](=O)[O-])cc2)CC1)c1ccc(Cl)cc1,.,.,.,.
O=C(c1ccc(N2CCOCC2)cc1)N1CCCC(Nc2ccccc2)C1 (stereo not given),.,.,.,.
Cc1ccc(NS(=O)(=O)c2ccc3c(c2)NC(=O)CCS3)c(Cl)c1,.,.,.,.
O=C(c1ccc(Br)o1)N1CCN(c2ccc3nnc(-c4ccccc4)n3n2)CC1,.,.,.,80.6
COc1cccc(-c2nc(N3CCN(C)CC3)c3ccccc3n2)c1O,.,.,.,51.1
CCOC(=O)CN1CCc2c(C)nc3c(-c4ccc(OC)c(OC)c4)cnn3c21,.,.,83.5,.
COc1cccc(C(=O)C2CN(c3ccccc3)CC2c2ccc(Cl)cc2)c1 (stereo not given),.,.,97.3,.
CN(C(=S)NC(=O)C1CC1)c1ccc(O)cc1,.,/,97,.
Cc1ccc(SC2CC(=O)N(c3ccc4c(c3)OCCO4)C2=O)cc1 (stereo not given),.,.,98,.
Oc1ccccc1-c1n[nH]c(=S)n1Cc1ccco1,.,.,90.5,.
Cc1c(NC(=O)c2ccc(=O)oc2)c(=O)n(-c2ccccc2)n1C,.,.,88.2,.
COc1ccc(OC)c(S(=O)(=O)Nc2ccc3oc4c(c3c2)C(=O)CCC4)c1,.,.,.,.
CCC(NC(=O)Nc1ccc(O)cc1)(C(F)(F)F)C(F)(F)F,.,.,99,.
COCCn1cnc2cc(C)c(C)cc21,.,.,/,.

# Source: PubChem
